Assay results from PubChem BioAssay (NCI).
About 79,000 compounds went through this panel and 15% of them were active in at least one assay; those are over-represented in the sample as a whole. Rule as the data show it: active = growth inhibition above about 70%; inactive = the rest. Where a SMILES comes first, the peptide text is derived from it. The star is where a group is joined. Cbz = O=C(OCc1ccccc1)*

Legend:
[1] = NCI Yeast Anticancer Drug Screen. Data for the rad50 strain (AID 155);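 also: 0% = growth of vehicle-only cultures of the same strain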; conditions: S. cerevisiae rad50 strain growth inhibition; at 50.0 µM; stronger effect = higher value
Outline: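 Relative growth inhibition (compound vs vehicle) was measured in yeast with a defined repair-gene alteration.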

[2] = NCI Yeast Anticancer Drug Screen. Data for the mec2-1 strain (AID 157); conditions: S. cerevisiae mec2-1 strain, at 50.0 µM, stronger effect = higher value
Outline: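 Readout is yeast growth inhibition, normalised to vehicle-treated controls, in the mec2-1 strain exposed to compound.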

[3] = NCI Yeast Anticancer Drug Screen. Data for the sgs1 mgt1 strain (AID 161);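 also: 0% = growth of cultures given vehicle only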; conditions: S. cerevisiae sgs1 mgt1 strain, at 50.0 µM, stronger effect = higher value
Outline: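 Percent growth inhibition was derived by comparing compound-exposed mutant yeast with vehicle-exposed cultures. The strain carries alterations in DNA damage repair.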

[4] = NCI Yeast Anticancer Drug Screen. Data for the cln2 rad14 strain (AID 165);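 also: 0% = growth equal to vehicle treated cultures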; conditions: S. cerevisiae cln2 rad14 strain, at 50.0 µM, stronger effect = higher value
Outline: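 Relative to vehicle controls, growth inhibition of compound-treated cln2 rad14 yeast was recorded.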

[5] = NCI Yeast Anticancer Drug Screen. Data for the bub3 strain (AID 167); conditions: S. cerevisiae bub3 mutant strain, at 50.0 µM, stronger effect = higher value
Outline: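 Screening used yeast with an engineered genetic alteration affecting cell cycle control. Compound-exposed cultures were compared with vehicle cultures, and reduced growth was taken as inhibition.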

[6] = NCI Yeast Anticancer Drug Screen. Data for the mlh1 rad18 strain (AID 175); conditions: S. cerevisiae mlh1 rad18 strain growth inhibition; at 50.0 µM; stronger effect = higher value
Outline: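 Test agents were incubated with a yeast strain of defined genotype (DNA damage repair defect). Inhibition of growth was derived by comparison with vehicle-exposed cultures.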

Measured: growth inhibition

CC(Oc1ccccc1-c1ccccc1)C(=O)N(C)C (stereo unspecified)
inactive: [1] -15.2% | [2] -0.2% | [3] 1.45% | [4] 0.75% | [5] -20.6% | [6] -45.6%

CCCCN(CCCC)CCNC(c1ccc(Cl)cc1)c1ccc(OC)cc1 (stereo unspecified)
inactive: [1] 14.5% | [2] 4.3% | [3] 4.45% | [4] -7.85% | [5] 8.35% | [6] 33.4%

CC(=O)/C(=C\c1ccc(C(F)(F)F)cc1)C(=O)CCN(C)C
inactive: [1] 43.4% | [2] 0.05% | [3] 51.6% | [4] 19.6% | [5] 3.25% | [6] 25.7%

CSCCC(NCc1c(O)ccc2c(C)cc(=O)oc12)C(=O)O (stereo unspecified)
inactive: [1] 16.5% | [2] 0.85% | [3] 14% | [4] 25.9% | [5] -1.05% | [6] 26.7%

O=C(Nc1cc(Cl)c(Cl)cc1Cl)N1CCOCC1
inactive: [1] 0.15% | [2] -30.7% | [3] -11.2% | [4] 5.25% | [5] -6.1% | [6] -5.15%

CCC(C)(C)c1ccccc1
inactive: [1] 13.2% | [2] 6% | [3] 20% | [4] 10.9% | [5] 8.95% | [6] 15.3%

Nc1ncnc2c1c1cncnc1n2C1OC(CO)C(O)C1O (stereo unspecified)
inactive: [1] 9.55% | [2] -4.75% | [3] -9.55% | [4] 16.1% | [5] 7.45% | [6] 17.1%

O=C(O)c1cccc(S(=O)(=O)NN2C(=O)CSC2c2ccccc2Cl)c1 (stereo unspecified)
inactive: [1] 28.5% | [2] -3.95% | [3] 2.85% | [4] 5.9% | [5] 12.7% | [6] 28.7%

CC/C(=C(\CC)c1ccc(OC2C=CCCC2)cc1)c1ccc(OC2C=CCCC2)cc1 (stereo unspecified)
inactive: [1] 28.3% | [2] -4.7% | [3] 7% | [4] -2.55% | [5] -13.8% | [6] -0.1%

CCOC(=S)Sc1ccc2c(c1)-c1ccc(F)cc1C2=O
inactive: [1] 7% | [2] 6.3% | [3] 2.1% | [4] 10.2% | [5] -3.85% | [6] -1.65%

CCO/C(C)=N/n1c(C)nc2[nH]ncc2c1=O
inactive: [1] 1.55% | [2] -10.8% | [3] 5.55% | [4] -6.45% | [5] 11.7% | [6] 17.9%

O=C(CN1C(=O)CC(c2ccccc2)(c2ccccc2)C1=O)N1CCN(CCO)CC1
inactive: [1] -0.35% | [2] -4.6% | [3] -22.1% | [4] -5.25% | [5] -16.2% | [6] 2.3%

Nc1nc(N)c(N=Nc2ccc([N+](=O)[O-])cc2)c(=O)[nH]1
inactive: [1] -0.9% | [2] -16.9% | [3] -12% | [4] 9% | [5] 0.7% | [6] -3.9%

Cc1ccccc1/C=N/NC(=O)c1cccc2ccccc12
inactive: [1] -6.85% | [2] 0.8% | [3] -10.8% | [4] -23% | [5] 0.75% | [6] 0.6%

O=C(NC1CCCCC1)Oc1ccc[nH]c1=O
inactive: [1] -14.8% | [2] -16.8% | [3] -13.6% | [4] -26.9% | [5] 2.25% | [6] -1.25%

CCOC(=O)Nc1nc2cc(C(=O)OC)n(C)c2s1
inactive: [1] 19.4% | [2] 23.6% | [3] 25.7% | [4] 11.1% | [5] 7.4% | [6] 18.9%

Cc1ccc(S(=O)(=O)N(CCO)CC(C)O)cc1 (stereo unspecified)
inactive: [1] -15.9% | [2] -24.1% | [3] -23.2% | [4] -13% | [5] -24.1% | [6] -26.8%

CC(=O)Nc1ccccc1N
inactive: [1] 15.4% | [2] 14.9% | [3] -2.85% | [4] 4.6% | [5] -14.3% | [6] 14.5%

C=C(Br)c1ccc2c(c1)OCO2
inactive: [1] 30% | [2] 15.7% | [3] 20.9% | [4] 8% | [5] 4.05% | [6] -8.55%

CNC(=O)c1cc2nc3ccccc3c(=O)n2c2ccccc12
inactive: [1] -46.3% | [2] -54% | [3] -25.1% | [4] -20.6% | [5] -7% | [6] -31.1%

CCOC(=O)C(=CNC(=S)Nc1cc(C)ccc1C)C(=O)OCC
inactive: [1] -12.8% | [2] -38.5% | [3] -14.1% | [4] -19.1% | [5] -16.7% | [6] -1.85%

CC(=O)Oc1ccc(C2OC(=O)c3ccccc3N2C(C)=O)cc1 (stereo unspecified)
inactive: [1] 4.05% | [2] 27.6% | [3] 12.7% | [4] -6.3% | [5] 34.6% | [6] 26.9%

CC1C(=O)C(c2ccccc2)(c2ccccc2)CC[N+]1(C)C (stereo unspecified)
inactive: [1] 1.1% | [2] 5.4% | [3] 2.8% | [4] -13.7% | [5] 4.1% | [6] 10.4%

O=C(Nc1ccccc1)Nc1cc(C(F)(F)F)ccc1Cl
inactive: [1] 36% | [2] 18.6% | [3] 4.15% | [4] -10.2% | [5] 2.95% | [6] -17.1%

CC(C)=NNC(=O)c1ccc(Cl)cc1
inactive: [1] -19.1% | [2] -25.1% | [3] -18.2% | [4] 17.1% | [5] -7.85% | [6] -32.1%

Cc1ccc(C(=O)O)c(C(=O)O)c1
inactive: [1] -11.2% | [2] -18.9% | [3] -18.4% | [4] -4.25% | [5] -17.1% | [6] 1.75%

CS(C)=O.CS(C)=O.[Cl][Ru+2][Cl].[NH-]c1ccccc1[NH-]
inactive: [1] 38.6% | [2] 7.6% | [3] 34.4% | [4] 23.8% | [5] -1.9% | [6] 27.8%

CCOC(=O)C1(C(F)(F)F)N=C(CC)OC(N2CCOCC2)=N1 (stereo unspecified)
inactive: [1] -23.9% | [2] -12.6% | [3] -18.7% | [4] 10.1% | [5] -16% | [6] -27.1%

N#C/C(=N\NC(=O)c1cccs1)c1ccccc1Cl
inactive: [1] -5.65% | [2] 1.2% | [3] 8% | [4] -33.1% | [5] 9.7% | [6] 3.45%

CN(C)c1ccc(/C=C/c2ccc(/C=C/c3ccc(N(C)C)cc3)cc2)cc1
inactive: [1] -15.1% | [2] -9.9% | [3] 5% | [4] 10.2% | [5] -11.4% | [6] 20.8%

COC(=O)C(Cc1nc2ccccc2[nH]c1=O)/C(=N\NC(C)(C)C)C(=O)Nc1c(C)cc(Br)cc1C (stereo unspecified)
inactive: [1] 17.2% | [2] -4.55% | [3] 5.9% | [4] -35.8% | [5] 3.7% | [6] -3%

COC(=O)CC(CC(=O)OC)N1CC=CC1
inactive: [1] -12.9% | [2] 10.5% | [3] -5.95% | [4] -15.1% | [5] 5.35% | [6] 31.6%

CCN(CC)CCC(C)C(Cc1cccs1)OC(C)=O (stereo unspecified)
inactive: [1] 4.1% | [2] -3.9% | [3] -2.95% | [4] -39% | [5] 35.2% | [6] 5.6%

COc1cc(CC2c3cc(OC)c(OC)cc3CCN2C)c(Oc2cc3c(cc2OC)-c2c(OC)c(OC)c(OC)c4c2C(C3)N(C)CC4)cc1OC (stereo unspecified)
inactive: [1] 9.7% | [2] -0.95% | [3] -7.05% | [4] 13.8% | [5] 0.3% | [6] 1.2%

COc1ccc2ncc(COC(=O)NC3CCCCC3)c(COC(=O)NC3CCCCC3)c2c1
inactive: [1] 36.9% | [2] -2.1% | [3] 24.4% | [4] -0.6% | [5] -4.25% | [6] 22.5%

COc1cc2c(cc1C(C)c1ccc(OC(C)C)cc1)OCO2 (stereo unspecified)
inactive: [1] -4.7% | [2] -9.95% | [3] -3.95% | [4] -48.5% | [5] -5.9% | [6] -11.5%

CS(=O)CC(Nc1ccccc1)c1ccccc1 (stereo unspecified)
inactive: [1] -3.75% | [2] -12.8% | [3] -10.6% | [4] 2% | [5] -25.6% | [6] -3.45%

COC(=O)C(OC)(OC)C(O)c1ccccc1 (stereo unspecified)
inactive: [1] 34.4% | [2] 4.6% | [3] 49% | [4] 4.95% | [5] -9.35% | [6] 6.8%

CCCCCCCCCCCO
inactive: [1] -5.75% | [2] -13.2% | [3] -3.8% | [4] -6.8% | [5] 2.15% | [6] -18.8%

Cc1cccc(C)c1NC(=O)C(=O)C(C#N)c1ccccc1Cl (stereo unspecified)
inactive: [1] -13.2% | [2] -47.7% | [3] -10.8% | [4] -1.1% | [5] 4.85% | [6] -11.5%

COC(=O)C(CC(C)C)NC(=O)C(CCCN=C(N)N)NC(=O)OCc1ccccc1 (stereo not drawn) (Cbz-Arg-Leu-OMe; configuration not given here)
inactive: [1] -27.7% | [2] -17.6% | [3] -15.7% | [4] 4.15% | [5] -10.3% | [6] -12.8%
